The source of these data is PubChem BioAssay AID435019 (Southern Research Specialized Biocontainment Screening …, 2010).

SMILES strings stand for the structures. Out of some 2,300 compounds screened, about 1,200 (52%) were called active. No rule for the calls is given here. So high a share suggests a set chosen from earlier hits. The list shows a part of the results. Measured potencies and affinities stand elsewhere.

The assay is described as follows: mammalian cell cytotoxicity, dose response, cytotoxicity control for M. tuberculosis inhibitor project (AID 435019).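 Also: lower values mean fewer viable cells so more cytotoxicity.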 As to conditions: cytotoxicity counter-screen; series mostly up to 40 µM.
For `CCOC(=O)Oc1ccc2oc(C)c(C(=O)OCCOC)c2c1`, the compound was called inactive.

For the compound `Cc1nc(SCC(=O)NCC2CCCO2)c2c3c(sc2n1)CCCC3` (configuration not stated), the compound was classed as inactive.

Take `COc1ccc(-c2cc(-c3ccc(OC)cc3)[nH]n2)cc1`: the outcome was inactive.

On to `O=C(OCC(=O)N1CCN(c2ccccc2)CC1)c1cnc(Cl)c(Cl)c1`, for which the compound was called inactive.

As to `Cc1ccc2nc(-c3cccc(Br)c3)cc(C(=O)NC3=NCCS3)c2c1`, the compound was called inactive.

For the compound `CCOC(=O)N1CCC(n2c(SCC(=O)OCc3ccccc3)nc3ccsc3c2=O)CC1`, the outcome was inactive.

With `C(=N\N1CCN(C2c3ccccc3-c3ccccc32)CC1)/c1ccccn1`, the compound was called inactive.

For `CCCC12CN3CC(CCC)(CN(C1)C3c1ccccn1)C2=O` (configuration not stated), the call was inactive.

`CCOC(=O)Cn1c(-c2ccccc2)ccc(C#N)c1=O`: the outcome was inactive.

For `CCOc1[nH]n(-c2ccccc2)c(=O)c1C=Nc1ccc(OC)cc1`, the outcome was inactive.

For the compound `COCCNC(=S)N/N=C(\C)c1ccc(OC)cc1`, the compound was classed as inactive.

As for `COc1ccccc1/C(C)=N/NC(=S)NCc1ccccc1`, the compound was called inactive.

For `O=C(CCN1C(=O)C2CCCCC2C1=O)Nc1nc(-c2ccc(F)c(F)c2)cs1` (configuration not stated), the call was inactive.

In the case of `Nc1c(-c2ccccn2)cnn1-c1nc(-c2ccc(F)cc2)cs1`, the call was inactive.

For the compound `CCOC(=O)c1cc(-c2csc(Nc3c(C)cc(C)cc3C)n2)on1`, the result was inactive.

As to `CCCOc1ccc2oc(=O)c3c(c2c1)CCCN3C(=O)CN1CCN(c2ncccn2)CC1`, the call was inactive.

`CCOC(=O)c1cc(/C(C)=N/OC(=O)c2ccc(C(C)(C)C)cc2)on1`: the compound was classed as inactive.

As for `O=C(Nc1cc(N2CCOCC2)ncn1)NC1(C(F)(F)F)Oc2ccc(Cl)cc2O1` (configuration not stated), the compound was called inactive.

On to `CCc1ccc(-c2csc(-c3c[nH]c4ccccc34)n2)cc1`, for which the compound was called inactive.

As to `Cc1ccc(CNc2ccc3c(c2)ncn3C(C)(C)C)cc1`, the call was inactive.

In the case of `CCn1c(SCC(=O)N(C)CCC#N)nc2cc(S(=O)(=O)N3CCOCC3)ccc21`, the result was inactive.

For the compound `CCc1ccc(N=Nc2ccc(O)c3[nH]cnc23)cc1`, the call was inactive.

On to `C=CCOc1ccc(/C=C/C(=O)OCC(=O)NCC2CCCO2)cc1` (configuration not stated), for which the compound was classed as inactive.

Regarding `CCCCOC(=O)CCN1C(=O)/C(=C2\SC(=S)N(CCC(=O)OCCCC)C2=O)SC1=S`, the compound was called inactive.

Regarding `Cc1ccc(NC(=O)Cn2ccsc2=N)c([N+](=O)[O-])c1`, the compound was called inactive.

With `COc1ccc(-c2nc(C#N)c(N3CCc4ccccc4C3)o2)cc1OC`, the compound was classed as inactive.

As for `c1ccc(C2[C@H]3CN(CC4CCCCC4)[C@H](c4ccccc4)C34CC2(c2cccnc2)C4)cc1` (some centres not stated), the outcome was inactive.

In the case of `COc1ccc(NC(C#N)c2ccc(OC)cc2)cc1` (configuration not stated), the result was inactive.

For `O=[N+]([O-])c1c(C(Cl)Cl)nn(-c2ccc(Cl)cc2)c1N1CCCCC1`, the call was inactive.

In the case of `O=C(COc1ccccc1)NNc1nc2ccccc2s1`, the compound was called inactive.

As to `O=C(COc1cccc(Oc2ccccc2)c1)Nc1ncccn1`, the compound was classed as inactive.

Consider `C/C(=N\NC(=S)Nc1cccc(C)c1)c1cccc(N)c1`, for which the compound was classed as inactive.

`O=C(NC(=S)Nc1cccc2cccnc12)c1ccccc1`: the call was inactive.

Consider `COc1ccc(Oc2ccc(N/C=C/C(=O)C(C)(C)C)cc2)cc1`, for which the result was inactive.

`O=c1c2c(-c3ccccc3)csc2ncn1/N=C/c1ccc(O)c([N+](=O)[O-])c1`: the result was inactive.

For `CCOc1ccc(NC(=S)Nc2ccc(C)c([N+](=O)[O-])c2)cc1`, the result was inactive.

On to `Cc1cc(C)n2nc(N)c(N=Nc3ccccc3)c2n1`, for which the compound was classed as inactive.

On to `Cc1ccccc1-n1c(O)c(C=Nc2ccc3c(c2)OCO3)c(=O)[nH]c1=O`, for which the outcome was inactive.

As for `S=c1[nH]c2ccc3ccccc3c2[nH]1`, the result was inactive.

For `CC1CN(C(=S)SCC(=O)c2ccc([N+](=O)[O-])cc2)CC(C)O1` (configuration not stated), the compound was classed as inactive.

On to `Cc1ncsc1CCOC(=O)c1ccc([N+](=O)[O-])cc1`, for which the result was inactive.

For the compound `O=C(c1ccc(CNc2c(N3CCCC3)c(=O)c2=O)cc1)N1CC=C(c2ccccc2)CC1`, the compound was called inactive.

As for `O=c1oc(-c2cccs2)nc2c1cnn2-c1ccccc1`, the compound was called inactive.

Turning to `Cc1nc2ccc(NC(=O)N(C(C)C)C(C)C)cc2s1`, the compound was called inactive.

As for `CCN1c2ccccc2N(C)C1(C)c1ccccc1` (configuration not stated), the call was inactive.

Regarding `COC(=O)CSc1ncnc2c1sc1nc3c(cc12)COC(C)(C)C3`, the call was inactive.

Consider `Cc1ccc(NC(=O)COC(=O)C(NS(=O)(=O)c2ccc(Cl)cc2)C(C)O)cc1C` (configuration not stated), for which the outcome was inactive.

For `Fc1ccc(N/N=C2/CC(c3ccccc3)Oc3ccccc32)c(F)c1` (configuration not stated), the outcome was inactive.

Regarding `CCCCc1cc(=O)oc2cc(O)ccc12`, the compound was classed as inactive.

For the compound `CCCCN1C(=N)N([C@@H](CCC)CN2CCC[C@H]2CN2C(N)=NC[C@@H]2Cc2ccccc2)C[C@H]1Cc1ccccc1`, the result was inactive.

On to `O=C(CNC(=O)c1ccc(Cl)cc1)c1ccc(Cl)cc1`, for which the outcome was inactive.

As for `CCOC(=O)COc1cc(O)c2c(=O)cc(-c3ccccc3)oc2c1`, the compound was called inactive.

`CC(=O)/C=C(\C)Nc1ccccc1O`: the compound was called inactive.

As for `N#Cc1nccnc1S(=O)(=O)c1cccs1`, the compound was called inactive.

As to `CCOC(=O)C(=NC1CCS(=O)(=O)C1)NNc1ccc(Br)cc1` (configuration not stated), the call was inactive.

As to `O=C(C[n+]1ccc(C(=O)c2ccccc2)cc1)Nc1ccc(C(F)(F)F)cc1`, the compound was classed as inactive.

As for `C/C(=N\NC(N)=S)c1ccc(Cl)s1`, the outcome was inactive.

Consider `O=C(C/C=N\OCc1ccc([N+](=O)[O-])cc1)Nc1ccc(F)cc1F`, for which the outcome was inactive.

For the compound `O=C(NNc1ccc([N+](=O)[O-])cc1)c1ccco1`, the compound was called inactive.

As for `CC1=C(C)C(=O)C(CCCCC#CCCCC#CCO)=C(C)C1=O`, the compound was classed as inactive.

Regarding `CC1CCCCC1NC(=O)c1ccc2c(c1)[nH]c(=O)n2C1CCCC1` (configuration not stated), the compound was called inactive.

As to `CCCCOC(=O)CSc1nnc(-c2ccc(Cl)cc2Cl)o1`, the result was inactive.

Consider `COc1ccc(N=Cc2c(O)cc(C)oc2=O)cc1`, for which the call was inactive.

Consider `COc1ccc(-c2cc(O)cc(O)c2)cc1`, for which the result was inactive.

With `Cn1c(N)c(C(=O)COC(=O)c2ccc([N+](=O)[O-])o2)c(=O)n(C)c1=O`, the compound was called inactive.

As to `CSc1cccc(N=C2C(=O)Nc3ccccc32)c1`, the result was inactive.

Take `Cc1ccc(Nc2nc(CSc3nnc(-c4cccs4)o3)cs2)cc1`: the outcome was inactive.

Take `Fc1ccc(-c2nnc(CSc3nnc(-c4cccs4)o3)o2)cc1`: the result was inactive.

Consider `CCCNC(=S)Nc1ccc(Nc2ccccc2)cc1`, for which the compound was classed as inactive.

In the case of `CCOC(=O)N1CCN(C(=O)CSc2nnc(-c3ccc(Cl)s3)o2)CC1`, the compound was called inactive.

On to `COc1ccc(NC(=O)CN(C)CC(=O)Nc2sc3c(c2C(N)=O)CCC3)cc1`, for which the call was inactive.

Turning to `CC1(C)CC(=O)C2=C(C1)OC(N)=C([N+](=O)[O-])C2c1ccc(C#N)s1` (configuration not stated), the outcome was inactive.

`Clc1ccc(CSc2ncn[nH]2)cc1`: the call was inactive.

In the case of `Nc1ccc(OCc2ccco2)cc1`, the result was inactive.

Take `CCCn1nc(C(=O)NNC(=O)c2ccc(C)c(C)c2)c2ccccc2c1=O`: the compound was classed as inactive.

For the compound `CCOC(=O)c1ccc(NC(=O)CCc2nc(-c3ccc(Cl)cc3)no2)cc1`, the result was inactive.

Regarding `CCOC(=O)c1ccc(NC(=O)CSc2ccc(-c3cccnc3)nn2)cc1`, the call was inactive.

`COc1cccc(/C=C/c2nc(C#N)c(NCC(C)C)o2)c1`: the compound was called inactive.

In the case of `O=C(CCc1c[nH]c2ccccc12)N1CCN(S(=O)(=O)c2ccccc2)CC1`, the compound was called inactive.

`CN(C)CCCN(C(=O)c1ccc([N+](=O)[O-])s1)c1nc2cc3c(cc2s1)OCCO3`: the outcome was inactive.

For the compound `Cc1ccc(-n2nnc3c(=O)oc4ccccc4c32)cc1`, the compound was called inactive.

For `Oc1cccc(-c2nc3ccccc3s2)c1`, the result was inactive.

For the compound `Cc1nc2sccn2c(=O)c1CCN1CCC(=C(c2ccccc2)c2ccc(F)cc2)CC1`, the outcome was inactive.

In the case of `Nc1c(C(=O)NC2CCCCC2)nsc1C(=O)OCC(=O)NC1CCCCC1`, the compound was classed as inactive.

As for `O=c1[nH]c(=O)n(C2CCCO2)cc1F` (configuration not stated), the compound was classed as inactive.

For the compound `NN/C(=C\[N+](=O)[O-])Nc1ccc(Cl)cc1`, the outcome was inactive.

With `CSc1ccc(CNC(=O)C2Cc3cc(S(=O)(=O)N4CCCCC4)ccc3N2C(C)=O)cc1` (configuration not stated), the call was inactive.

`Cc1ccc(CN2CCN(/N=C/c3ccc(Cl)c([N+](=O)[O-])c3)CC2)cc1`: the outcome was inactive.

Take `CC(C)CS(=O)(=O)C1=NN2C(=N)/C(=C\c3ccc(OC(=O)c4ccco4)cc3)C(=O)N=C2S1`: the compound was classed as inactive.

For the compound `CCCOC(=O)c1ccc(-c2ccc(C=O)o2)cc1`, the result was inactive.

For `COC(=O)CC(=O)N1CCN(c2ccc(Cl)c(Cl)c2)CC1`, the outcome was inactive.

With `O/N=C/c1cn(-c2ccc(Cl)cc2)nn1`, the compound was called inactive.

For the compound `CSCCOC(=O)COc1ccc(/C=N/NC(=O)c2c(Cl)cnn2C)cc1`, the compound was classed as inactive.

`O=C1CCC(=O)N1CNc1ccc(Oc2ccccc2)cc1`: the compound was classed as inactive.

Turning to `O/N=C/c1ccc2ccccc2c1`, the compound was called inactive.

For the compound `Nc1cc(C(=O)OCC(=O)NNC(=O)c2cccs2)ccc1Cl`, the compound was classed as inactive.

As to `CCCNc1nc(-c2cc(C(=O)Nc3ccccc3)on2)cc(C(C)C)n1`, the call was inactive.

On to `CO/N=C(\Cn1ncc(N2CCCC2)c(Cl)c1=O)c1ccc(Cl)cc1`, for which the result was inactive.

For the compound `O=C(COc1cc(O)c2c(=O)c3ccccc3oc2c1)OCc1ccccc1`, the compound was called inactive.

As for `C=CCC1(CC=C)CCCN1C(=O)c1cc(COc2ccc(-n3cncn3)cc2)on1`, the compound was called inactive.

Regarding `O=[N+]([O-])c1ccc(-c2csc(NN=C3CCCC3)n2)cc1`, the compound was classed as inactive.

Regarding `Cn1nc(C(F)(F)F)c2cc(NC(=O)OCC(C)(C)C)sc21`, the compound was called inactive.

As for `CCCCCCN=C1CC(C)(C)CC(=O)/C1=C(/O)CCC`, the call was inactive.

Turning to `Cc1occc1-c1nnc(SCC(=O)NCCc2ccccc2)o1`, the result was inactive.

`S=C(NCCc1ccccc1)NN=C1CCCCCC1`: the outcome was inactive.

Turning to `O=S(Cc1ccc(Br)cc1)Cc1nnc(SCc2ccc(Cl)cc2)n1-c1ccccc1` (configuration not stated), the compound was classed as inactive.

For the compound `COC(OC)c1ccnc(-c2ccc(OC(=O)c3cccs3)cc2)n1`, the outcome was inactive.

Regarding `O=C(COC(=O)c1cccs1)c1ccccc1`, the compound was classed as inactive.

As for `CCOC(=O)c1ccc(OC(=O)CCCCCN=C(N)N)cc1`, the compound was classed as inactive.

For the compound `CC1(C)CC(=O)c2c(O)cc(OCc3ccc(Br)cc3)cc2O1`, the result was inactive.

On to `CCOc1ccc(NC(=O)CCc2nnc3ccc(N4CCC(C)CC4)nn23)cc1`, for which the call was inactive.

For `Cc1ccc(C(C)C)c(OCC(=O)OCc2c(C)noc2C)c1`, the compound was classed as inactive.
